Hits are enriched below; roughly 2.5% of the tested compounds scored in any of these assays.
Cruzain inh noDet: blocks cruzain activity in detergent-free assay | P25779 | purified cruzain, Z-FR-AMC fluorescence, no detergent | Potency, µM, for inactives: max response, negative = inhibition, hits mostly inhibitors | actives 2.3% (n = 200,000);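 note: plate controls were enzyme without inhibitor for no effect and buffer without enzyme for full effect; nearly all actives have a fitted effect of over 40% in size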
Target sequence (P25779 123-467 limits assumed): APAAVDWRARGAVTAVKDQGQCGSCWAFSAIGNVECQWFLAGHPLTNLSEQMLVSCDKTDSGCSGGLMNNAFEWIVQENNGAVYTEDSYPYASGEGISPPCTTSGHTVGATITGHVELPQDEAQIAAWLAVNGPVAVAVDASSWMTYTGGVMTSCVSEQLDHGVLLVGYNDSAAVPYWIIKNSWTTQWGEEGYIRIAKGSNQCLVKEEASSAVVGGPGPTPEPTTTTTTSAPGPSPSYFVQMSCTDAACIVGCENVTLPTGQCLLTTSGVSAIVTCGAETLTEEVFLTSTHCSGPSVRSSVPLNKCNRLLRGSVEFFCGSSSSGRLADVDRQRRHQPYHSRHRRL
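Purified cruzain at 1.5 nM, pre-incubated 15 min with compound at room temperature in 100 mM sodium acetate pH 5.5, 5 mM DTT, 0.00005% Triton X-100. Reaction started with 2 uM Z-FR-AMC; AMC fluorescence increase over 60 s gives rate.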
Cruzain Triton: blocks cruzain activity in presence of Triton detergent; P25779; Potency, µM, for the others: max response, negative = inhibition, most hits filed as inhibitors; actives 0.43% (n = 200,000); purified cruzain, Z-FR-AMC fluorescence, 0.01% Triton;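 note: plate controls were neutral wells for no effect and buffer without enzyme for full effect; nearly all actives have a fitted effect of over 40% in size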
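Detergent-containing arm of a paired screen for aggregation-based inhibition: 0.01% Triton X-100 present. Cruzain at 1.5 nM cleaved 2 uM Z-FR-AMC at pH 5.5 with 5 mM DTT; AMC fluorescence gain over 60 s measured activity.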
* hit, by the source's call; ? = inconclusive; ! = not active in a repeat. Calls come from the whole dose curve; as a rule, active = well fitted curve in the direction sought with a large enough effect; inconclusive = small, poorly fitted or top-dose-only effect, or another doubt; inactive = no such curve, though single readings can be large; an effect the other way counts as inactive or inconclusive. Potency is the fitted concentration of half-maximal effect.

SMILES	Cruzain inh noDet	Cruzain Triton
O=C1NC(=O)C(=Cc2cn(CCOc3ccc4c(c3)OCO4)c3ccccc23)C(=O)N1	?	0%
Cc1cc(-c2cccs2)c2c(N)c(C(=O)c3ccc4c(c3)OCO4)sc2n1	25µM*	-6%
CCc1ccc(NCc2cc3cc4c(cc3n(CC(=O)Nc3ccc(OC)cc3)c2=O)OCO4)cc1	2%	-3%
COc1ccc(-c2cc(C(=O)N/N=C/c3sccc3C)c3ccccc3n2)c(OC)c1	?	-11%
CCOc1ccc(C2=NC(c3cccs3)=Nc3ccc(C(C)C)cc3N2)cc1	3.2µM*	-7%
Cc1cccc(-n2c(/C=C/c3ccccc3O)nc3ccccc3c2=O)c1	?	-6%
Cc1ccc(-c2noc(-c3nnn(CC(=O)Nc4cc(C)cc(C)c4)c3N)n2)cc1	10%	3%
O=[N+]([O-])c1ccc(N2CCN(S(=O)(=O)c3ccc4ccccc4c3)CC2)cc1NCC1CCCO1 (centres undefined)	16µM*	1%
COc1ccc(Cl)cc1Nc1nc(-c2sc(NC(=O)CC(C)C)nc2C)cs1	20µM*	-2%
CCCCOc1ccc(CNC(=O)c2cnc3sc(N4CCC(C)CC4)nn3c2=O)cc1	?	8%
COc1cccc(Nc2ncc3ncc(=O)n(Cc4cccs4)c3n2)c1	1%	-2%
Cc1ccccc1-n1c(SCC(N)=O)nc2sc(-c3ccccc3)cc2c1=O	10%	-5%
Cc1cc(C)c(Cn2c3ccccc3c3cnn(CC(=O)NCC(C)c4ccccc4)c(=O)c32)c(C)c1 (centres undefined)	-10%	-1%
CCOc1ccc(C2Nc3cccc4cccc(c34)N2)cc1OC	-9%	-14%
COc1ccc(C(=O)Nc2nc3n(n2)C(c2ccc(F)cc2)C=C(c2ccc(Cl)cc2)N3)cc1 (centres undefined)	?	-9%
CSc1cccc(-n2nnc(-c3nsc(NC(=O)c4cccs4)n3)c2C)c1	?	4%
CCCCN(CC)C(=O)c1c[nH]c2ccc(S(=O)(=O)N(C)c3ccc(Cl)cc3)cc2c1=O	-13%	0%
COc1ccc(NC(=O)c2csnn2)cc1Cl	-16%	-7%
O=C(Nc1ccc(F)cc1)c1cccn1-c1nnc(N2CCCCC2)s1	4%	1%
Cc1ccccc1OCCSc1nc2ccc(NC(=O)c3cccc(F)c3)cc2s1	-13%	-2%
COc1ccc(C2CC(=O)N3CN(C4CCCCC4)CSC3=C2C#N)c(OC)c1 (centres undefined)	28%	25µM*
Cc1c(C)n(Cc2ccccc2)c2ccc(C(=O)N3CCN(c4ccc(F)cc4)CC3)cc12	32µM*	-1%
N#Cc1c(C(F)(F)F)cc(-c2cccs2)nc1SCc1cccnc1	?	32µM*
COc1ccc(N2CCN(C(=O)c3cccn3-c3nnc(N4CCCC4)s3)CC2)cc1	2%	0%
COc1ccc(NC(=S)NNc2ccc([N+](=O)[O-])cc2S(=O)(=O)Nc2ccc(C)cc2C)cc1	25µM*	-14%
SMILES	Cruzain inh noDet	Cruzain Triton
Cc1ccc(CN(Cc2ccco2)C(=O)c2ccccc2Br)o1	-8%	-3%
O=C(N/N=C/c1cccc(F)c1)c1c(O)c2c([nH]c1=O)CCCC2	20µM*	-3%
O=C(O)CSc1nnnn1-c1ccc2c(c1)OCCO2	-5%	-8%
CCCCOc1ccc(S(=O)(=O)Nc2cccc(-c3ccc(N4CCOCC4)nn3)c2)cc1	12%	-4%
Cc1ccc(/C=C/C(=O)N2CCC(c3nc4ccccc4o3)CC2)cc1	-1%	-4%
O=C(Cc1ccc(Cl)cc1)Nc1ccc2oc(-c3ccccc3F)nc2c1	7.9µM*	-1%
CCOc1ccc(-c2cc(NC(=O)Nc3cccc(C(C)=O)c3)c(C(=O)OC)s2)cc1	20%	-2%
Cc1nc(NC(=O)CC(C)C)sc1-c1csc(Nc2ccc(Cl)cc2)n1	13µM*	2%
Cc1ccccc1Cn1nnc2c(=O)[nH]c(C3CCCN(C(=O)c4ccc(F)cc4)C3)nc21 (centres undefined)	?	0%
COc1ccc(NC(=O)Cn2c(=O)n(-c3cccc(C)c3)c(=O)c3c2c2cc(C)ccc2n3C)cc1OC	-8%	1%
O=C(Nc1ccc([N+](=O)[O-])cc1)c1cn(-c2ccccc2)nc1-c1cc2ccccc2o1	7.9µM*	-3%
COc1ccc(-n2c(SCC(=O)Nc3sc4c(c3C#N)CCCC4)nnc2-c2ccccc2OC)cc1	25µM*	-2%
CC(C)CC1N=C2c3ccccc3N=C(SCC(=O)NCCc3ccc(Cl)cc3)N2C1=O (centres undefined)	11%	1%
Cc1ccccc1OCCn1c(CCNC(=O)C(C)(C)C)nc2ccccc21	?	-3%
COc1ccccc1/C=C(/CC(=O)NCc1ccccc1)c1nc2ccccc2s1	?	-4%
Cc1cccc(NC(=O)CCS(=O)(=O)c2cc(Br)cc3c2N(C(=O)C2CC2)CC3)c1	2%	-4%
Oc1c(C=Nc2cccc3cccnc23)sc2ccccc12	-3%	-5%
CCC(C)(C)NC(=O)C1CCN(S(=O)(=O)c2c(C)noc2/C=C/c2ccc(C)cc2)CC1	-1%	-2%
Cc1cc(C(=O)COc2ccc(-c3nnco3)cc2)c(C)n1Cc1ccccc1	16µM*	3%
O=C(Nc1ccc(O)c(-c2nc3ccccc3o2)c1)c1ccc(Br)cc1	-2%	0%
O=C(Cn1nnc(-c2ccc(Cl)cc2)n1)NCCC1=CCCCC1	20µM*	10%
COc1ccc(C2CC(=O)N(CC(=O)Nc3ccc(C)c(Cl)c3)c3ccccc3S2)cc1OC (centres undefined)	4%	-5%
COc1ccc(CCNC(=O)Cn2nnc(-c3cccc(C(F)(F)F)c3)n2)cc1OC	1%	-1%
COc1ccc2o/c(=N/NC(=S)Nc3ccccc3)c(C(N)=O)cc2c1	6.3µM*	-12%
Cc1cccc(Nc2ncc3c(n2)CC(C)CC3=O)c1 (centres undefined)	2%	-7%
SMILES	Cruzain inh noDet	Cruzain Triton
Cc1cccc(NC(=O)CS(=O)(=O)c2nc(-c3ccccc3)cn2-c2cccc(Cl)c2)c1C	10µM*	-23%
COc1cccc(CNC(=O)CCc2c(C)c3cc4c(C)coc4cc3oc2=O)c1	4%	-8%
Cc1nc(N2CCN(S(=O)(=O)c3ccc(F)cc3)CC2)c2c(C)c(C)sc2n1	-12%	-3%
Cc1cccc(NS(=O)(=O)c2ccc3[nH]c4c(c3c2)CCCCCC4)c1	-4%	-5%
O=C(CN(c1cccc(C(F)(F)F)c1)S(=O)(=O)c1ccc(Cl)c([N+](=O)[O-])c1)NCc1ccccc1	8%	-7%
Fc1ccc(NC(=S)N/N=C/c2cccc(Br)c2)c(F)c1	25µM*	-5%
O=C(NCC(c1cccnc1)N1CCc2ccccc21)c1ccc(F)cc1 (centres undefined)	17%	-8%
CS(=O)(=O)N(CC(=O)N/N=C/c1cc([N+](=O)[O-])ccc1Cl)c1ccccc1	-17%	-7%
O=C(CCSc1ccccc1)Nc1nc2c(s1)COc1ccccc1-2	32µM*	-7%
Cc1cc(/C=C2\SC(=S)NC2=O)c(C)n1C1CC1	16µM*	0%
CCOC(=O)Cn1c(=O)n(-c2cccc(Cl)c2)c2nc(-c3ccccc3Cl)nc(C(N)=O)c21	?	-6%
